PRC2 inh – inhibitors of human EZH2/PRC2 methyltransferase | inhibition, % at 12.5 µM | AID 651548 | PRC2 H3K27 methylation, DELFIA TRF, 1 h | Q15910 | hit rate 0.35% among 57,000;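 active = mean inhibition of replicates at least 50% and every single replicate also reaching 50%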;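 also: dimethyl H3K27 on biotinylated H3 21-44 peptide detected by antibody; plate controls were median neutral control wells for no effect and median positive control wells for full effect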
Active calls of the source: *. Shown is part of a subset that was picked to be rich in hits.

SMILES	PRC2 inh
O=C(Cn1cc(C(=O)c2ccccc2)c2ccccc21)NCC1CCCO1 (configuration not stated)	-6
CC(CCc1ccc(O)cc1)O[C@@H]1O[C@H](CO[C@H]2OC[C@](O)(CO)[C@H]2O)[C@@H](O)[C@H](O)[C@H]1O (some centres not stated)	94*
CCOC(=O)[C@@H]1[C@@H]2NC(=O)N(C)[C@@]1(C)Oc1ccccc12	1
O=c1ccc2cc(OC3O[C@H](CO)[C@@H](O)[C@H](O)[C@H]3O)c(O)cc2o1 (some centres not stated)	18
CC(C)=CCCN1CCC(NC(=O)[C@](O)(c2ccccc2)C2CCCC2)CC1	-1

From PubChem BioAssay
